Inconclusive results are not listed. Activity calls are given as the source filed them. The call rests on the fitted dose curve; in most records, active means well fitted activation curve with a large enough effect; inconclusive means small, poorly fitted or top-dose-only effect; inactive means no such curve, though single readings can be large or run the other way.
Experiment: qHTS for Activators of Parkin Expression: LOPAC Validation Assay (FLuc Reporter) (AID 720573)
Conditions: Cell line, PRKN promoter firefly luciferase reporter, vehicle wells = 0, positive control = 100%; series mostly up to 46.1 µM
Excerpt: Parkin is an E3 ubiquitin ligase localized in the cytosol of cells expressed in many tissues, including brain, skeletal muscle, heart and liver tissues. One hour after stress induction by mitochondrial uncouplers (which mimic mitochondria damage by decreasing the mitochondrial inner membrane electrochemical gradient that is used to produce ATP), Parkin translocates from the cytosol to mitochondria in many cultured cell types, including neurons and HeLa cells. Administration of other mitochondrial poisons, such as Paraquat and azide in cells lacking mitochondrial DNA (mtDNA), induces Parkin translocation to mitochondria. […] It was proposed that Parkin (together with Pink1) mediates a mitochondrial quality control pathway to maintain organelle population fidelity by removing damaged mitochondria. Understanding the normal physiologic role of Parkin (and Pink1) may uncover novel treatment strategies for sporadic Parkinson's disease patients with mutation in these genes.
A cell based qHTS in 1536 well format was developed assess modulation of Parkin expression using a neuronal cell line that stably expresses a stably expresses a luminescent coincidence reporter (FLuc and NLuc reporters) behind the Parkin promoter. The LOPAC library is used to validate the assay for quantitative high-throughput screening. The data herein reports the signal from the FLuc reporter. An increase in this signal = activation of Parkin expression. For this assay , a positive control normalized signal increase corresponding to a high quality qHTS curve class in both luminescent channels is the desired outcome for this assay.
NIH Chemical Genomics Center [NCGC]
NIH Molecular Libraries Probe Centers Network [MLPCN]
Assay Submitter (PI): Richard Youle, National Institute of Neurological Disorders and Strokes (NINDS), NIH
[1] Narendra, D., et al., Parkin is recruited selectively to impaired mitochondria and promotes their autophagy. J Cell Biol, 2008. 183(5): p. 795-803.
[2] Suen, D.F., et al., Parkin overexpression selects against a deleterious mtDNA mutation in heteroplasmic cybrid cells. Proc Natl Acad Sci U S A, 2010. […] 11835-40.
[3] Cheng K, Inglese J. A coincedence reporter-gene system for high-throughput screening. Nat Methods. 2012: 9(10);937
Five microliters (1,500 cells/well) of the Parkin coincidence reporter cells were seeded to 1536 well assay plates (Greiner Catalog # 789173-F) and incubated at 37 C, 5% CO2 for 24 hours. Compounds (23 nL) were pinned using the Kalypsys robotic system equipped with 1536 pin head adaptor in 7-point dose response. The assay plates were incubated for additional 24 hr at 37 C, 5% CO2 followed by a volume reduction in each well to 2 uL using an automated plate washer/aspirator. Following the volume reduction,2 uL of FLuc detection reagent and plates were incubated for 10 minutes at room temperature. The FLuc luminescence signal was obtained using the PerkinElmer ViewLux plate imager and then 2 uL of NanoLuc detection reagent was added to the plates. After another 10 minute incubation, NanoLuc signal was obtained using the PerkinElmer ViewLux plate imager as before. Data from each channel was normalized to DMSO (neutral control) and the positive control compounds (100%).
In the case of `COC(=O)[C@H]1[C@H]2C[C@@H]3c4[nH]c5cc(OC)ccc5c4CCN3C[C@H]2C[C@@H](OC(=O)c2cc(OC)c(OC)c(OC)c2)[C@@H]1OC`, the outcome is reported as “inactive”. With `CN(C)[C@@H]1C(=O)C(C(N)=O)=C(O)[C@@]2(O)C(=O)C3=C(O)c4c(O)ccc(Cl)c4[C@@H](O)[C@H]3C[C@@H]12` the outcome was “inactive”. For `COCCOC(=O)C1=C(C)NC(C)=C(C(=O)OC(C)C)C1c1cccc([N+](=O)[O-])c1` (stereo not given), the outcome was “inactive”. For `NC(N)=N/N=C/c1c(Cl)cccc1Cl`, the outcome was “inactive”. For `c1ccc2c(c1)CCCC2C1=NCCN1` (stereo not given), the outcome was “inactive”. For `COc1ccc([C@@H]2Sc3ccccc3N(CCN(C)C)C(=O)[C@@H]2OC(C)=O)cc1`, the outcome was “inactive”. In the case of `CCNC(=O)N1CCN(CCCC(c2ccc(F)cc2)c2ccc(F)cc2)CC1`, the outcome is reported as “inactive”. In the case of `O=C(CCNNC(=O)c1ccncc1)NCc1ccccc1`, the outcome is reported as “inactive”. In the case of `CCCCCN(CCCCC)C(=O)C(CCC(=O)O)NC(=O)c1ccc(Cl)c(Cl)c1` (stereo not given), the outcome is reported as “inactive”. In the case of `CCCN1C[C@H](CSC)C[C@@H]2c3cccc4[nH]cc(c34)C[C@H]21`, the outcome is reported as “inactive”. For `Cc1nc2ccccn2c(=O)c1CCN1CCC(C(=O)c2ccc(F)cc2)CC1`, the outcome was “inactive”. For `Nc1ncn([C@@H]2O[C@H](CO)[C@@H](O)[C@H]2O)c(=O)n1`, the outcome was “inactive”. For `CCN(Cc1ccncc1)C(=O)C(CO)c1ccccc1` (stereo not given), the outcome was “inactive”. For `O=C(O)CP(=O)(O)O`, the outcome was “inactive”. In the case of `NC(N)=NC(=O)Cc1c(Cl)cccc1Cl`, the outcome is reported as “inactive”. In the case of `COCC(=O)O[C@]1(CCN(C)CCCc2nc3ccccc3[nH]2)CCc2cc(F)ccc2[C@@H]1C(C)C`, the outcome is reported as “inactive”. In the case of `COCCCC/C(=N\OCCN)c1ccc(C(F)(F)F)cc1`, the outcome is reported as “inactive”. With `CCCC(C(=O)OCCN(CC)CC)(c1ccccc1)c1ccccc1` the outcome was “inactive”. For `NC/C=C/C(=O)O`, the outcome was “inactive”. With `NCCCNCCSP(=O)(O)O` the outcome was “inactive”. For `C=CCc1ccccc1OCC(O)CNC(C)C` (stereo not given), the outcome was “inactive”. In the case of `NC(=O)N1c2ccccc2C=Cc2ccccc21`, the outcome is reported as “inactive”. With `Nc1nc(N)c2nc(-c3ccccc3)c(N)nc2n1` the outcome was “inactive”. In the case of `CCc1cccc(N(C)C(N)=Nc2cccc3ccccc23)c1`, the outcome is reported as “inactive”. With `Cc1nnc(SCC2=C(C(=O)O)N3C(=O)[C@@H](NC(=O)Cn4cnnn4)[C@H]3SC2)s1` the outcome was “inactive”. With `Cc1scc2c1N(C(=O)CN1CCN(C)CC1)c1ccccc1NC2=O` the outcome was “inactive”. With `O=C(O)CCCCCCCC(=O)O` the outcome was “inactive”. With `CN1C(=O)CC[C@H]1c1cccnc1` the outcome was “inactive”. For `CC(C)[N+](C)(CCOC(=O)C1c2ccccc2Oc2ccccc21)C(C)C`, the outcome was “inactive”. In the case of `CCCOc1ccccc1-c1nc2n[nH]nc2c(=O)[nH]1`, the outcome is reported as “inactive”. With `C(=C\c1ccccc1)/CN1CCN(C(c2ccccc2)c2ccccc2)CC1` the outcome was “inactive”. For `CN(C)CCOC(=O)COc1ccc(Cl)cc1`, the outcome was “inactive”. With `CC(=O)Nc1nnc(S(N)(=O)=O)s1` the outcome was “inactive”. For `CCN1CCC[C@H]1CNC(=O)c1c(O)c(Cl)cc(Cl)c1OC`, the outcome was “inactive”. For `OCCN1CCN(CC/C=C2/c3ccccc3Sc3ccc(C(F)(F)F)cc32)CC1`, the outcome was “inactive”. In the case of `COC(=O)C1=C(C)NC(C)=C(C(=O)OC(C)(C)CN(C)CCC(c2ccccc2)c2ccccc2)C1c1cccc([N+](=O)[O-])c1` (stereo not given), the outcome is reported as “inactive”. With `Cc1ccc(=O)n(-c2ccccc2)c1` the outcome was “inactive”. In the case of `C[N+](C)(C)CCOC(=O)CCC(=O)OCC[N+](C)(C)C`, the outcome is reported as “inactive”. With `CCO/C([O-])=N/c1c[n+](N2CCOCC2)no1` the outcome was “inactive”. For `C[C@]12CC[C@@H]3c4ccc(O)cc4C[C@@H](CCCCCCCCCS(=O)CCCC(F)(F)C(F)(F)F)[C@H]3[C@@H]1CC[C@@H]2O` (stereo not given in full), the outcome was “inactive”.

Source: PubChem BioAssay (NCATS)
